This note sets out measurements from PubChem BioAssay (Tox21).

Several values for one entry are separate records, joined by “and”; a condition that tells them apart may be missing. Equal entries are not always repeated. Inconclusive results are not listed. Some structures have more than one record in an assay (separate samples or runs), and their calls can disagree. Activity calls are given as the source filed them. Unless noted, calls come from the whole dose curve; as a rule, active = well fitted curve in the direction sought with a large enough effect in the repeat runs; inconclusive = weak or mixed curves; inactive = no such curve, though single readings can be large; an effect the other way counts as inactive or inconclusive.

The nature of assay [1]: qHTS assay to identify small molecule antagonists of the retinoid acid receptor (RAR) signaling pathway - cell viability counter screen (AID 1159551). Note: nearly all actives have a fitted effect of over 35% in size. A digest of the protocol:
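ATP-based viability, C3RL4 cells, 6 h at 37 C with 1 uM final retinol co-added after compound; luminescence read 30 min post CellTiter-Glo, RT.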
Background: In qHTS, concentration-response curves come from the screen itself.

Assay [2] is described as follows: qHTS assay to identify small molecule antagonists of the retinoic acid receptor (RAR) signaling pathway (AID 1159552; note: nearly all actives have a fitted effect of over 50% in size; note: potency is the fitted concentration of half-maximal effect). The gist of the method: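 Antagonism of retinol-induced RARE reporter activity was measured in C3RL4 cells. Exposure to compounds and 1 uM final retinol lasted 6 hr at 37 C, with luminescence as endpoint.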
Assay [3] can be described thus: qHTS assay to identify small molecule agonists of the retinoic acid receptor (RAR) signaling pathway (AID 1159553). Note: potency is the fitted concentration of half-maximal effect. A digest of the protocol: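 Quantitative high-throughput format: the Tox21 10K library was tested on C3RL4 RARE-luciferase cells for 6 hr at 37 C and 5% CO2, with luminescence measured after a 30 min room-temperature reagent step.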
In assay [4] the target is Luciferin 4-monooxygenase (Photinus pyralis) (UniProt P08659). The assay is described as follows: qHTS assay to identify small molecule inhibitors of firefly luciferase (AID 1224835). Note: nearly all actives have a fitted effect of over 25% in size. Note: potency is the fitted concentration of half-maximal effect. The gist of the method: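 Inhibition of purified Photinus luciferase is measured by luminescence. Substrate levels (D-luciferin, ATP) sit at their KM values. Each compound is tested in a concentration series.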

Assay [5] concerns the target Nuclear receptor subfamily 1 group I member 3 (Homo sapiens) (UniProt Q14994). The assay is described as follows: qHTS assay to identify small molecule antagonists of the constitutive androstane receptor (CAR) signaling pathway (AID 1224838).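 Note: HepG2 cells stably expressing hCAR with CYP2B6 luciferase reporter stimulated by CITCO; nearly all actives have a fitted effect of over 40% in size.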 Note: potency is the fitted concentration of half-maximal effect. The gist of the method: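 Luminescence from a CYP2B6-2.2kb promoter reporter in hCAR-expressing HepG2 cells reflects CAR signaling. Cells received compounds at 15 concentrations and 50 nM CITCO (final), then incubated 24 h at 37 C/5% CO2.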

Assay [6] has the same target. In words: qHTS assay to identify small molecule agonists of the constitutive androstane receptor (CAR) signaling pathway (AID 1224839).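 Note: HepG2 cells stably carrying human CAR and a CYP2B6 luciferase reporter; series mostly up to about 92 µM; nearly all actives have a fitted effect of over 15% in size.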 The gist of the method: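 Readout: firefly luciferase luminescence via ONE-Glo. System: HepG2 double-stable for hCAR and CYP2B6-2.2kb. Conditions: 15-point compound titration, PK11195 at 0.75 uM final, 24 h incubation.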
Assay [7] can be described thus: qHTS assay to identify small molecule antagonists of the estrogen related receptor signaling pathway with the pleiotropic PPARgamma coactivator (PGC) from Tox21 10K library - cell viability counter screen (AID 1224840; active = well fitted cell-killing curve with a large enough effect in the repeat runs, not every such curve was filed as active; note: nearly all actives have a fitted effect of over 40% in size; note: potency is the fitted concentration of half-maximal effect). The gist of the method: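 Cell viability is measured by CellTiter-Fluor fluorescence in PGC/ERR cells that receive compounds after a 6-hour attachment period and are then incubated 17.5 hours at 37 C.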

Assay [8] is described as follows: qHTS assay to identify small molecule antagonists of the estrogen related receptor signaling pathway with the pleiotropic PPARgamma coactivator (PGC) from Tox21 10K library (AID 1224841; call rule not given here; note: actives are mostly falling curves and most rising ones were filed inactive; nearly all actives have a fitted effect of over 50% in size; note: potency is the fitted concentration of half-maximal effect). The gist of the method:
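Cells stably carrying the PGC/ERR reporter, seeded at 2,000 per well, received pin-transferred compounds 6 h post-plating. Exposure lasted 18 h at 37 C. Signal: One-Glo luminescence.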

Assay [9] is described as follows: qHTS assay to identify small molecule agonists of the estrogen related receptor signaling pathway with the pleiotropic PPARgamma coactivator (PGC) from Tox21 10K library (AID 1224842). Note: nearly all actives have a fitted effect of over 15% in size. The gist of the method:
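Luminescence from One-Glo (30 min, room temperature) measured after PGC/ERR cells had 18 h at 37 C with pinned compound (23 nL in DMSO). Cells had been seeded at 2,000 per well and pre-incubated 6 h.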

A short description of assay [10]: qHTS assay to identify small molecule agonists of the RXR signaling pathway - cell viability counter screen (AID 1159529). Note: nearly all actives have a fitted effect of over 50% in size. Note: potency is the fitted concentration of half-maximal effect. The gist of the method:
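Counter screen: CellTiter-Glo luminescence. Cells: RXR-alpha-UAS-bla HEK 293T. Medium: 2% charcoal-stripped FBS. Treatment: 16 h, 37 C. Reagent incubation: 30 min, RT.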

Assay [11] in a line: qHTS assay to identify small molecule agonists of the constitutive androstane receptor (CAR) signaling pathway - cell viability counter screen (AID 1224836). Note: nearly all actives have a fitted effect of over 45% in size. Note: potency is the fitted concentration of half-maximal effect. The gist of the method: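 Double-stable HepG2 hepatoma cells (hCAR plus CYP2B6-2.2kb) are treated for 23 h at 37 C with test compounds in 15-point concentration series. PK11195 at 0.75 uM final is co-added. Cell viability is quantified by CellTiter-Fluor.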

Assay [12] in a line: qHTS assay to identify small molecule antagonists of the constitutive androstane receptor (CAR) signaling pathway - cell viability counter screen (AID 1224837). Note: nearly all actives have a fitted effect of over 45% in size. Note: potency is the fitted concentration of half-maximal effect. A digest of the protocol:
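Cells are seeded, rested 4 hr at 37 C/5% CO2, dosed with compound (15-point series) and 50 nM CITCO, incubated a further 23 hr, and then CellTiter-Fluor reagent is added before fluorescence is read. The line is HepG2 with stable hCAR and CYP2B6-2.2kb.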

Assay [13] deals with Thyrotropin receptor (Homo sapiens) (UniProt P16473). In words: qHTS assay to identify small molecule agonists of the thyroid stimulating hormone receptor (TSHR) signaling pathway (AID 1224843; calls by dose curve; note: nearly all actives have a fitted effect of over 45% in size; note: potency is the fitted concentration of half-maximal effect). The gist of the method:
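Agonist activity read as cAMP rise via d2/cryptate HTRF competition, 1 h room-temperature detection, in HEK293 cells expressing TSHR. Fifteen-point titrations, each run in triplicate, with a 30 min room-temperature incubation beforehand.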

Assay [14] is described as follows: qHTS assay to identify small molecule antagonists of the estrogen related receptor (ERR) signaling pathway - cell viability counter screen (AID 1224818).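 Note: series mostly up to about 46 µM; viability measured after 17.5 h of compound exposure.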 The gist of the method: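 Quantitative high-throughput viability counter screen in ERR cells. Compounds (DMSO) incubated 17.5 h at 37 C; read-out was CellTiter-Fluor fluorescence.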
Assay [15] is described as follows: qHTS assay to identify small molecule antagonists of the estrogen related receptor (ERR) signaling pathway from Tox21 library - cell viability counter screen (AID 1224834). Note: nearly all actives have a fitted effect of over 30% in size. Note: potency is the fitted concentration of half-maximal effect. The gist of the method:
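Compounds in DMSO were pinned onto ERR cells that had been incubated for 6 h, and the plates were held at 37 C for 17.5 h. CellTiter-Fluor reagent was then added and fluorescence was measured after 30 min.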

The nature of assay [16]: qHTS assay to identify small molecule antagonists of the estrogen related receptor (ERR) signaling pathway (AID 1224819; note: series mostly up to about 46 µM; nearly all actives have a fitted effect of over 50% in size). A digest of the protocol:
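ERR reporter cell line (NTP) plated at 2,000 cells/well, settled 6 h at 37C/5% CO2, then exposed to LOPAC compounds for 18 h at 37C. One-Glo luciferase luminescence read after 30 min at room temperature.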

Assay [17] can be described thus: qHTS assay to identify small molecule agonists of the estrogen related receptor (ERR) signaling pathway (AID 1224820). The gist of the method:
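After 6 h plating (2,000 cells/well) and 18 h compound treatment at 37 C, ERR cells were lysed with One-Glo and luminescence read after 30 min at room temperature.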

Assay [18] deals with estrogen-related receptor alpha (ERRalpha) with PGC-1alpha coactivator, human. The assay is described as follows: qHTS assay to identify small molecule antagonists of the estrogen related receptor signaling pathway with the pleiotropic PPARgamma coactivator (PGC) (AID 1224821; calls by dose curve). The gist of the method:
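Luminescence from One-Glo luciferase reagent (30 min, room temperature) measured after 18 h compound treatment at 37 °C. Cells carry the PGC/ERR reporter and were seeded 6 h prior to dosing.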

Assay [19] is described as follows: qHTS assay to identify small molecule agonists of the estrogen related receptor signaling pathway with the pleiotropic PPARgamma coactivator (PGC) (AID 1224823). The gist of the method: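 Luminescence from One-Glo reagent (30 min, room temperature) was read after 18 h compound treatment at 37 C of PGC/ERR cells plated 6 h beforehand; compounds delivered in DMSO by pin tool.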

Sequence of Luciferin 4-monooxygenase (Photinus pyralis) (P08659 whole entry, looked up): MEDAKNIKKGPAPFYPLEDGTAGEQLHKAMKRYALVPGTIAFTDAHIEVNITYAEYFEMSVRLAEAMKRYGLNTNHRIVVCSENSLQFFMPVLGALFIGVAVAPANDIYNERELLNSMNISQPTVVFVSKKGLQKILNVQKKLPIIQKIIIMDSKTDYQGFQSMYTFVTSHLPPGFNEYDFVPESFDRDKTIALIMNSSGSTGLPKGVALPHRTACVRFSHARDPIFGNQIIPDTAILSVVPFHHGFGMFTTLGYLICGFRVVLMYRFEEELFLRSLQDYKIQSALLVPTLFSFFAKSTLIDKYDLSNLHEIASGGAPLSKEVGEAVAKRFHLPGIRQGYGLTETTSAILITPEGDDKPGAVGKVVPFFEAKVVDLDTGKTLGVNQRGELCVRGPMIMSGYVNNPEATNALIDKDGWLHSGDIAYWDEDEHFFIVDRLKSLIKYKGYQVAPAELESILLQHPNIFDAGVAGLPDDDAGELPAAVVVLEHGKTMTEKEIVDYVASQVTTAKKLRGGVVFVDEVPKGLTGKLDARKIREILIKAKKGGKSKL
Sequence of Nuclear receptor subfamily 1 group I member 3 (Homo sapiens) (Q14994 whole entry, looked up): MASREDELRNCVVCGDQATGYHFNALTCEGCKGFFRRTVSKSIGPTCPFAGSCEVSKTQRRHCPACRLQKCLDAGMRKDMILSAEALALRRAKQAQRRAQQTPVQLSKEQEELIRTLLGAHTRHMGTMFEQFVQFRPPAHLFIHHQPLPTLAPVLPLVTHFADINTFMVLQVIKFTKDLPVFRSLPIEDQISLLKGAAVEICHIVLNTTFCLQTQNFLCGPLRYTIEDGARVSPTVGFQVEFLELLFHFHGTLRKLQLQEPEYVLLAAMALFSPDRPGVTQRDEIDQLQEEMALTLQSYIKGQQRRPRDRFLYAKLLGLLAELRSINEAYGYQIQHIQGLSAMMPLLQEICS
Sequence of Thyrotropin receptor (Homo sapiens) (P16473 whole entry, looked up): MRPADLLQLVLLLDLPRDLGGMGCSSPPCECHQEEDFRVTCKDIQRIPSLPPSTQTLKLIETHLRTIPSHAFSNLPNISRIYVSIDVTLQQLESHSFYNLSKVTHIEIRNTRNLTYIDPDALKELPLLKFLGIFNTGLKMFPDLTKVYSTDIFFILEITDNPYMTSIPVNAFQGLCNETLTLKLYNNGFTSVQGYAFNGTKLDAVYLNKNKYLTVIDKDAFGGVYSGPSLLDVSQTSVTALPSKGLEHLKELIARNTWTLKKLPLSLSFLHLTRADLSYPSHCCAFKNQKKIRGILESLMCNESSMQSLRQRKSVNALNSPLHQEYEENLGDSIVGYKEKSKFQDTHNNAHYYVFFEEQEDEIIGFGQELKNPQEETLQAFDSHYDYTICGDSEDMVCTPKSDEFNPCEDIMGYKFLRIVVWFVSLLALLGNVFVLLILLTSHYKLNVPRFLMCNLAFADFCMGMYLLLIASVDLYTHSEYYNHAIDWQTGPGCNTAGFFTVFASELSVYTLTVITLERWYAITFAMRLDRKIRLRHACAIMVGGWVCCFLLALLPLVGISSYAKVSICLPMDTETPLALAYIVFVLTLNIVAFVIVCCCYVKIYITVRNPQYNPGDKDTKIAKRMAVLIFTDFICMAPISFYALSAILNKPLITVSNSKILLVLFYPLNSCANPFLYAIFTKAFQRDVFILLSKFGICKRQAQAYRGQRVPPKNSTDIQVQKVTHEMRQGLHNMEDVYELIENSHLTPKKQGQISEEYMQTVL

Regarding `CC(C)(C)c1ccc(CSc2cnn(C(C)(C)C)c(=O)c2Cl)cc1`, the Potency result in assay [1], in assay [2], in [3], in assay [4], in assay [5] and in [6] was “inactive” throughout. Besides, the Potency entry in assay [7] and in [9] was “inactive” throughout. Moreover, the Potency in [8] was 4.9 nM (active).
Regarding `NC(=O)c1ccc(N)nc1`, the Potency in [10] is 13.8 µM (active). The Potency result in assay [4], in assay [11], in assay [12], in assay [5] and in assay [7] was “inactive” throughout.
As to `CC(C)OC(=O)C(O)(c1ccc(Cl)cc1)c1ccc(Cl)cc1`, the Potency in assay [10] is 38.9 µM (active); in [2] it was 43.3 µM (active); in [13], 48.6 µM (active). In addition, the Potency result in [4], in assay [11], in [12] and in assay [5] was “inactive” throughout.
On to `C[C@@H]1O[C@@H](O[C@H]2C[C@@H](O)[C@]3(CO)[C@H]4[C@H](O)C[C@]5(C)[C@@H](C6=CC(=O)OC6)CC[C@]5(O)[C@@H]4CC[C@]3(O)C2)[C@H](O)[C@H](O)[C@H]1O`, for which the Potency entry in [1], in assay [2], in assay [3], in [4] and in [6] was “inactive” in each case. In addition, in [14], the outcome was inactive. In addition, the Potency was 91.9 nM (active) and 84.1 nM (active) in assay [15]; 231 nM (active) and 266 nM (active) in [11]; 146 nM (active) and 168 nM (active) in assay [5].
For the molecule `CN(C)c1ccc(N=Nc2ccccc2)cc1`, the Potency entry in assay [1], in assay [2] and in assay [13] was “inactive” each time. Besides, the Potency was 97 nM (active) in assay [3], 43.3 µM (active) in assay [15] and 252 nM (active) in assay [4].
In the case of `CCCCCCCCCCCCBr`, the Potency entry in [1], in [2], in assay [3], in assay [15], in [11] and in assay [12] was “inactive” throughout. The Potency result in assay [5], in assay [6] and in assay [13] was “inactive” in each case.
Regarding `CCCCCCCCCCCCCCCC[N+](C)(C)C`, the Potency was 10.6 µM (active) and 24.5 µM (active) and 12 µM (active) in assay [10]; 23.5 µM (active) and 61.1 µM (active) and 18.8 µM (active) in assay [15]; 54.5 µM (active) in assay [11]; 54.5 µM (active) in [12]; “inactive and 61.1 µM (active)” in assay [7]. The Potency entry in [4], in assay [5] and in assay [6] was “inactive” in each case.
On to `CC1CCC(C(C)C)C(OC(=O)c2ccccc2N)C1` (stereo not drawn), for which, in assay [10], the Potency is 17.1 µM (active). Moreover, the Potency entry in assay [4], in [11], in assay [12], in [5], in [9] and in [13] was “inactive” throughout.
For the molecule `O=C(CCCN1CCC2(CC1)C(=O)NCN2c1ccccc1)c1ccc(F)cc1`, the Potency result in assay [10], in assay [3], in assay [16], in assay [18], in assay [15] and in [4] was “inactive” throughout. Further, the Potency entry in [6], in assay [7], in [8], in [9] and in [13] was “inactive” throughout. The outcome in assay [14], in assay [17] and in [19] was inactive. Also, the values for the Potency in [11], in assay [12] and in assay [5] were 5.96 µM (active), 3.35 µM (active) and 7.5 µM (active), respectively.
